Records with an inconclusive call do not appear. Activity calls are given as the source filed them. Calls follow the shape of the dose curve; as a rule, active = well fitted curve in the direction sought with a large enough effect; inconclusive = small, poorly fitted or top-dose-only effect, or another doubt; inactive = no such curve, though single readings can be large; an effect the other way counts as inactive or inconclusive.
Legend:
[1] = molecular target: Arylsulfatase A (Homo sapiens) (UniProt P15289); experiment: qHTS screen for enhancers of Arylsulfatase A (ASA1): LOPAC Validation Assay (AID 720538)
Chain of Arylsulfatase A (Homo sapiens) (P15289 whole entry, looked up): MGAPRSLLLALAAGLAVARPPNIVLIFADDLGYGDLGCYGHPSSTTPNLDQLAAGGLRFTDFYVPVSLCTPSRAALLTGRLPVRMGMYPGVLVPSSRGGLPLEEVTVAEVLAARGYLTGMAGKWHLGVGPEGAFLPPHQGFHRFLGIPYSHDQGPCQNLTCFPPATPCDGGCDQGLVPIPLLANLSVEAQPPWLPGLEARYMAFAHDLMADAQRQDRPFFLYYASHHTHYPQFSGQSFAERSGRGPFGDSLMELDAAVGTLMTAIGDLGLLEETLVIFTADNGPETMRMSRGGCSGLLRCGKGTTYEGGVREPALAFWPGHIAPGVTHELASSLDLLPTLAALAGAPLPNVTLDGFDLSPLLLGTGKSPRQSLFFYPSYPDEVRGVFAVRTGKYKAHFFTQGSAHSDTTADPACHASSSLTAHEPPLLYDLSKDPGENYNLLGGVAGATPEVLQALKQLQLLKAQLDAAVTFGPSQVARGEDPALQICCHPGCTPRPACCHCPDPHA
How it was run: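 Read-out: fluorescence at Ex=525/Em=598 nm after 1N NaOH final stop. Patient fibroblasts carrying ASA-I179S had 48h compound exposure, then 14h room-temperature pNCS hydrolysis (0.5mM final) in lysis buffer. Signal increase = enhanced activity.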

[2] = qHTS for compounds that reverse cellular toxicity of Amyloid beta (A-beta) peptide in yeast: LOPAC Validation Assay (AID 720559)
How it was run: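 OD600 growth readout after 48 hr at 30 C; A-beta-toxic yeast plus pinned compounds in medium. Normalization: DMSO = negative, equimolar FeCl3 + clioquinol = positive.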

[3] = qHTS for Activators of Parkin Expression: LOPAC Validation Assay (NLuc Reporter) (AID 720572)
How it was run: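 Compound effects on Parkin promoter activity were measured as NanoLuc luminescence after 24 h at 37 C. The neuronal reporter line also carried FLuc, which was read first. LOPAC compounds were tested at 7 concentrations, with normalization to DMSO (0%) and positive control (100%).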

[4] = qHTS for Activators of Parkin Expression: LOPAC Validation Assay (FLuc Reporter) (AID 720573)
How it was run: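 FLuc luminescence read-out from a neuronal line expressing a Parkin-promoter-driven coincidence reporter. Cells treated 24 h at 37 C, 5% CO2 with compounds at 7 concentrations; signal increase normalized to DMSO and positive control.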

[5] = molecular target: Hexokinase-4 (Homo sapiens) + Glucokinase regulatory protein (Homo sapiens) (UniProt P35557+Q14397); experiment: qHTS assay for inhibitors of recombinant human GCK-GKRP interaction: Diaphorase-coupled assay (AID 743205)
Chain of Hexokinase-4 (Homo sapiens) + Glucokinase regulatory protein (Homo sapiens) (P35557 whole entry, looked up): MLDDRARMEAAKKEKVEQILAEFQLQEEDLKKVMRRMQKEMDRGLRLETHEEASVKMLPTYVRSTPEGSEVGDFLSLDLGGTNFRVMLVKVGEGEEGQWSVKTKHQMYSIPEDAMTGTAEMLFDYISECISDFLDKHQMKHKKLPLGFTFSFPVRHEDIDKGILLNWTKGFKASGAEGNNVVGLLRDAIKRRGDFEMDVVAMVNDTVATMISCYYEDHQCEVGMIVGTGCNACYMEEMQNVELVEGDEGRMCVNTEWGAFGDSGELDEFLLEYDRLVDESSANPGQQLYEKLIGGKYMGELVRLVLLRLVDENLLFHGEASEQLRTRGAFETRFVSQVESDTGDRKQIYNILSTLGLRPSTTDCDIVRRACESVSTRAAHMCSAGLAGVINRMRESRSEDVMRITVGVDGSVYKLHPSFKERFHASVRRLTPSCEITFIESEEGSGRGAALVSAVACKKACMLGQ
Chain of Hexokinase-4 (Homo sapiens) + Glucokinase regulatory protein (Homo sapiens) (Q14397 whole entry, looked up): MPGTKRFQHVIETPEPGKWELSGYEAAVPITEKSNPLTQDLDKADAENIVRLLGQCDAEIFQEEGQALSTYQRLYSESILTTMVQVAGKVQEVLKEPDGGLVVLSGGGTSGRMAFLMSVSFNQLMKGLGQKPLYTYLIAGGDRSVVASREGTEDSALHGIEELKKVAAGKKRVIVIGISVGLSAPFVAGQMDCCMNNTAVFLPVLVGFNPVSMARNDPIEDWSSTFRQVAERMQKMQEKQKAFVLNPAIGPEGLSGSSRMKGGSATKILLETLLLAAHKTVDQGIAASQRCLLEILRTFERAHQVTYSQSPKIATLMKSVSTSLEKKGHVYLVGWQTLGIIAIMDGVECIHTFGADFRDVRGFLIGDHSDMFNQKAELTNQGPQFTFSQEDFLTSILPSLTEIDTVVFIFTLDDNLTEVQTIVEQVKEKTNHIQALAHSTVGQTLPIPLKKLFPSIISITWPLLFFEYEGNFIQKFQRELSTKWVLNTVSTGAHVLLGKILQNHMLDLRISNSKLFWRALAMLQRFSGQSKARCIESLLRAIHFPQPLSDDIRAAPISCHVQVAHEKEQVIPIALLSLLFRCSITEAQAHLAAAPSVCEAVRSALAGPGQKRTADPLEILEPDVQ
How it was run: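 Resorufin fluorescence (525/590 nm), read each minute over 30 min, reports GCK activity coupled via G6PDH and diaphorase. Reaction: 10 nM GST-GCK, 10 nM FLAG-GKRP, 5 mM glucose, 0.4 mM ATP, 0.15 mM NADP+, 0.1 mM resazurin.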

Measured: Potency

N=S(=O)(O)Cc1noc2ccccc12
inactive: all assays above

NC(N)=N[C@@H](CCC(=O)O)C(=O)O
inactive: all assays above

CN1CCCC1CCOC(C)(c1ccccc1)c1ccc(Cl)cc1 (stereo not drawn)
inactive: all assays above

Nc1ccc(CCNc2ncnc3c2ncn3C2OC(CO)C(O)C2O)cc1 (stereo not drawn)
inactive: all assays above

Cc1cccc(C(=O)NCN2CCN(c3ccccc3C#N)CC2)c1
inactive: all assays above

C=C1C(=O)O[C@@H]2[C@H]3O[C@]3(C)CCC=C(C)CC[C@@H]12
inactive: all assays above

CCN1C(=O)C=CC1=O
inactive: all assays above

O=C(O)C1=CCNCC1
inactive: all assays above

CCOC(=O)C12CC1/C(=N/O)c1ccccc1O2 (stereo not drawn)
inactive: all assays above

CNC(=O)c1cc2c(cn1)[nH]c1ccccc12
not listed: [4]
inactive: all other assays above

CN1CC(O)C(O)C(O)C1CO (stereo not drawn)
inactive: all assays above

CC(C)C[C@H](NC(=O)C1OC1C(=O)O)C(=O)NCCCCN=C(N)N (stereo partly drawn)
inactive: all assays above

Cc1cccc(C)c1OCC(N)C(C)C (stereo not drawn)
not listed: [3]
inactive: all other assays above

From PubChem BioAssay (NCATS)
